Data: PubChem BioAssay

tested on: Chordin-like protein 2 (CHRDL2); test: CHRDL2 small-molecule binders, primary screen, biochemical, small-molecule microarray, 635 nm fluorescence (AID 1126); conditions: small-molecule microarray binding, fluorescence 635 nm; higher = more signal;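 note: printed compound slides probed with Chrdl2 protein at 4 µg/mL for 1 h at 4 C; score merges 667 nm emission intensity with signal to noise over three replicate slides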

SMILES | composite z-score
[N-]=[N+]=Nc1ccccc1C[C@@]1(C(=O)N2CCOCC2)N=C(c2ccc(OCCCO)cc2)O[C@@H]1c1ccccc1 | -0.209
[N-]=[N+]=Nc1ccccc1C[C@]1(C(=O)O)COC(c2ccc(OCCCO)cc2)=N1 | -1.31
COCCOC(=O)N1C(=O)[C@@]2(c3cc(C#CC4=CCCCC4)ccc31)[C@H](c1ccccc1OCCO)N1[C@H](c3ccccc3)[C@H](c3ccccc3)OC(=O)[C@H]1[C@@H]2C(=O)N1CCN(c2ncccn2)CC1 | 0.374
O=C1O[C@@H](c2ccccc2)[C@@H](c2ccccc2)N2[C@@H](c3ccc(OCCO)cc3)[C@]3(C(=O)Nc4ccc(C#CC5=CCCCC5)cc43)[C@@H](C(=O)NC[C@H](O)c3ccccc3)[C@H]12 | 1.16
[N-]=[N+]=Nc1ccccc1C[C@]1(C(=O)NCCN2CCOCC2)COC(c2ccc(OCCCO)cc2)=N1 | 0.376
O=C1OCCC=C[C@H]2OC34C=CCN(Cn5nnc6ccccc65)C(=O)[C@H]3N(CCCO)C(=O)[C@@H]4C12 (stereo not given in full) | -0.433
CC(C)[Si](C#C[Si](C(C)C)(C(C)C)C(C)C)(O[C@H](c1ccccc1)c1cn(Cc2ccccc2)nn1)C(C)C | 0.511
CC(C)N1C(=O)C[C@@](C(=O)O)(c2ccc([N+](=O)[O-])cc2)[C@H]1c1ccc(CO)cc1 | -1.25
C=CCC(OC(C)=O)[C@@H]1[C@@H](N(Cc2ccc(-c3ccccc3)cc2)C(=O)c2ccc(-c3ccccc3)cc2)c2cc(OCCCO)ccc2N1C(=O)c1ccc2ccccc2c1 (stereo not given in full) | 0.0949
COc1ccc([Si](C)(C)[C@@H]2[C@@H](CCO)O[C@]3(C(=O)N(Cc4ccccc4)c4ccc(N5CCOC5=O)cc43)[C@H]2C)cc1 | 0.127
[N-]=[N+]=Nc1ccccc1C[C@]1(C(=O)NCC(O)CO)COC(c2ccc(OCCCO)cc2)=N1 (stereo not given in full) | -1.21
CN(C)CCCCCCNC(=O)[C@@H]1C[C@@H]2C(=O)N3CCC[C@H]3C(=O)N2[C@@H]1c1cccc(OCCO)c1 | 1.42
CCOC(=O)C[C@H]1[C@H](OC(=O)c2cc3ccccc3oc2=O)[C@@H](NC(=O)c2ccccc2)c2cc(OCCCO)ccc2N1C(=O)c1ccccc1 | 0.498
O=C1C2C=CC(C(O)c3cccc(O)c3)N(Nc3ccc([N+](=O)[O-])cc3)C2C(=O)N1c1ccccc1 (stereo not given) | -0.264
C=CC[C@@]1(C(=O)NCCCOC)N=C(c2ccc(OCCCO)cc2)O[C@@H]1c1ccccc1 | -0.919
CCCCC(=C=CC[C@H](O)c1ccc(OCCO)cc1)CCO | -1.13
C=C(C(=O)CC[C@H](OC(=O)c1ccccc1-c1ccccc1C(=O)O)c1cccc(OCCO)c1)C(C)C | -0.0748
COC(=O)[C@]1(CCS(=O)(=O)c2ccccc2)N=C(c2ccc(OCCCO)cc2)O[C@@H]1c1ccccc1N=[N+]=[N-] | 0.412

SMILES | composite z-score
C=C(/C(=C/C[C@H](OC(=O)c1ccncc1)c1ccc(CO)o1)c1cnc2ccccc2c1)C(C)C | 0.684
CC[C@@H]1C=C(C(=O)O)[C@H](c2ccc(C#N)cc2)N1S(=O)(=O)c1ccc(C)cc1 | -1.52
CCCCCCCCCCC(O)C1C=CC2C(=O)N(c3ccccc3)C(=O)C2N1Nc1ccc(C#N)cc1 (stereo not given) | -0.842
CC[C@@H]1C=C(C(=O)O)[C@H](c2ccccc2)N1S(=O)(=O)c1ccc(C)cc1 | -0.535
O=C1O[C@H](c2ccccc2)[C@H](c2ccccc2)N2[C@H]1[C@@H](C(=O)O)[C@]1(C(=O)Nc3ccc(C#CCCO)cc31)[C@H]2c1ccccc1OCCO | -0.579
O=C1C2C=CC(C(O)c3ccco3)N(Nc3ccccc3F)C2C(=O)N1c1ccccc1 (stereo not given) | -0.238
COc1ccc([Si](C)(C)[C@@H]2[C@@H](CCO)O[C@]3(C(=O)N(Cc4cccc(NC(=O)[C@H](C)O)c4)c4ccccc43)[C@H]2C)cc1 | -0.083
CC(C)N1C(=O)C[C@@](C(=O)NC2CC2)(c2ccc([N+](=O)[O-])cc2)[C@H]1c1ccc(CO)cc1 | -1.08
Oc1ccc2cc[n+](Cc3cc4c(cc3Br)OCO4)cc2c1 | -0.496
CCOC(=O)C[C@H]1[C@H](OC(=O)c2ccc(-c3ccccc3)cc2)[C@@H](NC(=O)CC(C)C)c2cc(OCCCO)ccc2N1C(=O)c1ccc2ccccc2n1 | 0.0987
CCCCC(CC)C(O)C1C=CC2C(=O)N(c3ccccc3)C(=O)C2N1Nc1ccccc1F (stereo not given) | -0.904
CCOC(=O)C[C@H]1[C@H](OC(=O)c2ccccc2-c2ccccc2)[C@@H](NC(=O)c2ccc3ccccc3n2)c2cc(OCCCO)ccc2N1C(=O)Cc1ccc(OC)cc1 | 0.456
COCCCNC(=O)[C@@]1(CCC(=O)OC(C)(C)C)N=C(c2ccc(OCCCO)cc2)O[C@H]1c1ccccc1N=[N+]=[N-] | 0.279
OCCCC1=CC(c2ccc(CN3CCCC3)cc2)N(Cc2cc3c(cc2Br)OCO3)CC1 (stereo not given) | 0.901
CCOC(=O)C[C@H]1[C@H](OC(=O)Cc2ccc3c(c2)OCO3)[C@@H](NC(=O)C2CCCCC2)c2cc(OCCCO)ccc2N1C(=O)c1ccccc1 | -0.311
COCC(=C=CC[C@H](O)c1ccccc1OCCO)C[C@H](O)c1ccccn1 | -0.123
[N-]=[N+]=NCc1ccccc1[C@@H]1OC(c2ccc(OCCCO)cc2)=N[C@]1(CCS(=O)(=O)c1ccccc1)C(=O)O | -1.92
